The full data set covers some 6,500 targets. This sample favours those with a hit. About 2% of all pairs of compound and target were hits. Unmarked numbers belong to inactive results.
The targets below were run with COC(=O)C#Cc1ccccc1 [methyl 3-phenylpropiolate] (assay: log2 ratio of iodoacetamide-alkyne labeling of the cysteine site, DMSO over compound (competition); higher = stronger covalent engagement of the cysteine by the compound, active = 1 or more). Settings: 500 µM; treatment time 1 h; system: HEK293T cell lysate.
Outline: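 HEK293T lysate (2 mg/mL) was treated with DMSO or electrophile (500 µM, 1 h, ambient temperature), then iodoacetamide alkyne (1 h), clicked to sCIP-TMT reagents, pooled, trypsin-digested overnight at 37 °C, streptavidin-enriched and acid-eluted. Peptides were run on Orbitrap Eclipse LC-MS/MS with FAIMS and quantified in FragPipe. The log2 competition ratio per cysteine is mean control-channel over mean compound-channel reporter intensity. Duplicate channels and three replicates were used, and cysteines quantified in only one replicate were excluded.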

Sequence of UniProt Q06210 (Q06210 whole entry, looked up): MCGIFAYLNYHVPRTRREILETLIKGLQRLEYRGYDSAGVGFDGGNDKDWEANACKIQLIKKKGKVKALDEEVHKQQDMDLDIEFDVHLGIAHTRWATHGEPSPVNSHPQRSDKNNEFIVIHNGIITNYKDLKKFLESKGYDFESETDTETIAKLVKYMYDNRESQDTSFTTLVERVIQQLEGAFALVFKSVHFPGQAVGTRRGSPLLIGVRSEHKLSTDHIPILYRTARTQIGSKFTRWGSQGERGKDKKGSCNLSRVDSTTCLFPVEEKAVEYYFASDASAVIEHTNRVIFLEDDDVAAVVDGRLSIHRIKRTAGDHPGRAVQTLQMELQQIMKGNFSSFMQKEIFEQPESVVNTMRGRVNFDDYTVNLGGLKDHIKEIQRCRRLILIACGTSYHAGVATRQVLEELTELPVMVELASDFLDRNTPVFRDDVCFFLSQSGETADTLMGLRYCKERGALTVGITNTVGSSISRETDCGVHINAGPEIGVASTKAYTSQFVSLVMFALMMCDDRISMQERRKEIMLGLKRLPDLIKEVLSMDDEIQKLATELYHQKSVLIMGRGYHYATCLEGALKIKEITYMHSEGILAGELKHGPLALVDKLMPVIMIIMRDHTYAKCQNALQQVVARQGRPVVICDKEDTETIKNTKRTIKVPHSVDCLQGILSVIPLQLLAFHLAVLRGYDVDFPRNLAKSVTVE
Sequence of UniProt Q2TAA2 (Q2TAA2 whole entry, looked up): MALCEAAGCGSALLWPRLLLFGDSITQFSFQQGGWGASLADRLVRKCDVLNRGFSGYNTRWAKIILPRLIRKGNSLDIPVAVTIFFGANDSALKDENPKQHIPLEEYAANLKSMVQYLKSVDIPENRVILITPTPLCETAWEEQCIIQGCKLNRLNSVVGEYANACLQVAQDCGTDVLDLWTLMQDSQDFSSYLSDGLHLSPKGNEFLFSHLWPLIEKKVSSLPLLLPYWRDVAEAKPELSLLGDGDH
Sequence of UniProt Q08380 (Q08380 whole entry, looked up): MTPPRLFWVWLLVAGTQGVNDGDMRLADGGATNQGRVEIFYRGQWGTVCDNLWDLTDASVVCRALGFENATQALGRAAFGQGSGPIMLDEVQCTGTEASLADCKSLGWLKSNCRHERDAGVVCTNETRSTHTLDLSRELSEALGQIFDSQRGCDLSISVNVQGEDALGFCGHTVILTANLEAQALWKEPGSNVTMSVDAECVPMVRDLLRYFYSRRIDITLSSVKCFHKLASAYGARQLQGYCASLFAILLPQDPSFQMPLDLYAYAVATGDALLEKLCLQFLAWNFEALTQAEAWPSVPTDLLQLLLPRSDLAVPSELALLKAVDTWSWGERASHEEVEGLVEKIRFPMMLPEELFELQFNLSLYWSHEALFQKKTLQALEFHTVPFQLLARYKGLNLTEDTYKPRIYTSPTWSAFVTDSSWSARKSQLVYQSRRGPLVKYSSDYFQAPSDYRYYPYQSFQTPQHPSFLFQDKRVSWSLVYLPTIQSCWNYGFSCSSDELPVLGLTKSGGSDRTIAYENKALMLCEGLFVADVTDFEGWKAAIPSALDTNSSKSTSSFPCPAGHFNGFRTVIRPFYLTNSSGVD
Sequence of UniProt Q02952 (Q02952 whole entry, looked up): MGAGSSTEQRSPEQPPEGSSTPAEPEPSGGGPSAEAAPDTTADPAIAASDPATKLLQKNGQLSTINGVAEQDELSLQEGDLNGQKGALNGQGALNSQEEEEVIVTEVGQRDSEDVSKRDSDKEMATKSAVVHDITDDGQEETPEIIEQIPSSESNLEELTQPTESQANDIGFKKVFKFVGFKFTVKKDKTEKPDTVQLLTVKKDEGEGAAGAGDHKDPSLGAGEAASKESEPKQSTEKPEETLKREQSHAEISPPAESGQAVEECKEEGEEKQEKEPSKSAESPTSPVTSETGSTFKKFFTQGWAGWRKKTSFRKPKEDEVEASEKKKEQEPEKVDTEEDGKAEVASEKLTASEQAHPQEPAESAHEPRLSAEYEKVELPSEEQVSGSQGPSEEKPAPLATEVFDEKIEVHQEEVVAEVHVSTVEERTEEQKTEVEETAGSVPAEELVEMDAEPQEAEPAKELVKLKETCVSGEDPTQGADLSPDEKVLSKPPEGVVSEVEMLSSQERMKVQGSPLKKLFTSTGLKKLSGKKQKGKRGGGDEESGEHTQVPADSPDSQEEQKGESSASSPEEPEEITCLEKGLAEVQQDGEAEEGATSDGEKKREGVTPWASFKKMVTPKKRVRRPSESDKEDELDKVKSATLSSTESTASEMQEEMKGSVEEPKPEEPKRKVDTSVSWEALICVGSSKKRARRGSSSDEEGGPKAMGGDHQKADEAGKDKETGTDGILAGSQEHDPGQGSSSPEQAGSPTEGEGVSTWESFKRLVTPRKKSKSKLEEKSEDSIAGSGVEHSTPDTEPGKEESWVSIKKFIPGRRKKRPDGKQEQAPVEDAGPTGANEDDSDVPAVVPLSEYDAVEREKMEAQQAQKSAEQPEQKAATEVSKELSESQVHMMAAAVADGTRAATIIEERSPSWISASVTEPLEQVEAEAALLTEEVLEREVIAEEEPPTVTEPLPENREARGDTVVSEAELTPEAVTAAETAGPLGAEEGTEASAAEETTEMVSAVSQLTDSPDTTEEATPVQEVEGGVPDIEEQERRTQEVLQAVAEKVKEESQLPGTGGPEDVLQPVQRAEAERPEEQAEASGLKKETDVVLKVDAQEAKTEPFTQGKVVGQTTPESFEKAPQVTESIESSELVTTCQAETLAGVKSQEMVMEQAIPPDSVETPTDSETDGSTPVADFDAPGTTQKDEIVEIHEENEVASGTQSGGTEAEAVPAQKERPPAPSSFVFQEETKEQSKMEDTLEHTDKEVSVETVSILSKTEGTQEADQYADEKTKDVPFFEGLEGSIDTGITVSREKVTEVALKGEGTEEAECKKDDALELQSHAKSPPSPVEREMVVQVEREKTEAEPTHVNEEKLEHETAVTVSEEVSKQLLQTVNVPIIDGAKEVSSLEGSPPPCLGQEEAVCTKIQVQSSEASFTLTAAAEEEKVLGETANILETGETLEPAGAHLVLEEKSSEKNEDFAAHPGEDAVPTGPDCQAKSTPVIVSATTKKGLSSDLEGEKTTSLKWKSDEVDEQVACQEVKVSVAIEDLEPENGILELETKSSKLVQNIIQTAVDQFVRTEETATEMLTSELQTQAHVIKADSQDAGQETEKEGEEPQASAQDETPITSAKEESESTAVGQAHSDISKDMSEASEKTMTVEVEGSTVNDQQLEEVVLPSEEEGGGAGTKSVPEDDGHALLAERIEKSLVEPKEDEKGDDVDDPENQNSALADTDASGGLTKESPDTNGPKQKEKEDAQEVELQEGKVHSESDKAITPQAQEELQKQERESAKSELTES
Sequence of UniProt Q14684 (Q14684 whole entry, looked up): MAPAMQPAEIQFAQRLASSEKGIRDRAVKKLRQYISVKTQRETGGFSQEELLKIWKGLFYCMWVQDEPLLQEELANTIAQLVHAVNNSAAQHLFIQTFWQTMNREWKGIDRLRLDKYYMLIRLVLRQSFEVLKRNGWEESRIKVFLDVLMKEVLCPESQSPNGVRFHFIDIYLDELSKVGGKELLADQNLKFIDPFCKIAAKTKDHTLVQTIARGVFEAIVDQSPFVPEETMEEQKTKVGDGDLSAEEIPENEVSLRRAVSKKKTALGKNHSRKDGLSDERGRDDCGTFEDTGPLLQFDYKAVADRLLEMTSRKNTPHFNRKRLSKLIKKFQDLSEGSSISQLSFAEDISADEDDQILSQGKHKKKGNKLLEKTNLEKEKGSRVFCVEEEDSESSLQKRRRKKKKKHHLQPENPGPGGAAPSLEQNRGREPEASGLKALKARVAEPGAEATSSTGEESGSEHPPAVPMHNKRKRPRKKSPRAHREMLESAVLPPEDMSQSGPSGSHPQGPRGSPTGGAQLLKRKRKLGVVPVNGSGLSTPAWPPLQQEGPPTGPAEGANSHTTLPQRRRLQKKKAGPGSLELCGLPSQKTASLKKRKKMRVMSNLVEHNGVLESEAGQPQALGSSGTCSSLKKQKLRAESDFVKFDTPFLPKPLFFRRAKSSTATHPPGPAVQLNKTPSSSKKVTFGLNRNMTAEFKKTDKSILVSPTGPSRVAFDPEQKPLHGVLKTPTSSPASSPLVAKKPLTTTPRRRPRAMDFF
Sequence of UniProt Q02218 (Q02218 whole entry, looked up): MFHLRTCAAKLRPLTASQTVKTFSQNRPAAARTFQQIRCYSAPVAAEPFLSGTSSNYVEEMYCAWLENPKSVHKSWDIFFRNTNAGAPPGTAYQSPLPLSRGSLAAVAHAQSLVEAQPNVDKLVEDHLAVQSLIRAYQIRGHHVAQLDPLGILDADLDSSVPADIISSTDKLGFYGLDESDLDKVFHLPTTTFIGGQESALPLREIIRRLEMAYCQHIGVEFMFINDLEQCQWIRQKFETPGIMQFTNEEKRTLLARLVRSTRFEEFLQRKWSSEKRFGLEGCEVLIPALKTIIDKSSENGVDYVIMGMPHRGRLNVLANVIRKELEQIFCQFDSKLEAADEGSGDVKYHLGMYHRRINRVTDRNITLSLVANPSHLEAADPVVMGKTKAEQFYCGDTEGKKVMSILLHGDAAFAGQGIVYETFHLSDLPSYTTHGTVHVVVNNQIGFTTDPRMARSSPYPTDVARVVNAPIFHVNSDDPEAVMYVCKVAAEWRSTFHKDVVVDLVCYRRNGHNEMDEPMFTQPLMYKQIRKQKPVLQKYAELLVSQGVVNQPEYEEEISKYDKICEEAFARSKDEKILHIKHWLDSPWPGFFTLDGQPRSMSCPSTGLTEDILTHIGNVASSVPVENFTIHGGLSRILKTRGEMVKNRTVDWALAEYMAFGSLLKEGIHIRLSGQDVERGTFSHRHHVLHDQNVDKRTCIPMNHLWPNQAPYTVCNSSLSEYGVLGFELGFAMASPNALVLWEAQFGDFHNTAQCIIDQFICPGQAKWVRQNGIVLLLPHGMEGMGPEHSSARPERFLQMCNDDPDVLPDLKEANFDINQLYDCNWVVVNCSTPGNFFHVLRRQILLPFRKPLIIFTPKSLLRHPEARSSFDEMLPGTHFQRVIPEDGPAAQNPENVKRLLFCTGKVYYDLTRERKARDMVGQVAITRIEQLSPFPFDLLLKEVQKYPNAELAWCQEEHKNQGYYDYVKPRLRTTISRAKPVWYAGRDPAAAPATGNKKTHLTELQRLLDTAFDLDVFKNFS

Which “log2 ratio of iodoacetamide-alkyne labeling” value (“log2 ratio” for short) does the source give for HMGCS1 C86 (UniProt Q01581) here?
The value was 0.0742.

Which “log2 ratio” value does the source give for NUP98 C1312 (UniProt P52948) here?
The value was 0.426.

How did the “log2 ratio” value turn out when UniProt Q3LXA3_C24 was run?
Its value is 0.218.

Which “log2 ratio” value does the source give for UBE2V1 C144 (UniProt Q13404) here?
Its value is 0.136.

With LLGL1 C1059 (UniProt Q15334) as the target, how does the “log2 ratio” value read?
The value was 0.241.

RRP1B C628 (UniProt Q14684) was tested. Which “log2 ratio” value did it give?
Its value is 0.838.

With AKAP12 C1139 (UniProt Q02952) as the target, how does the “log2 ratio” value read?
Its value is 0.521.

For LLGL1 C697 (UniProt Q15334), which “log2 ratio” value is on record?
The value was 0.999.

How did the “log2 ratio” value turn out when UniProt Q5MNZ6_C6 was run?
Its value is 0.235.

EIF2B5 C335 (UniProt Q13144) was tested. Which “log2 ratio” value did it give?
Its value is 0.267.

SPTBN1 C112 (UniProt Q01082) was tested. Which “log2 ratio” value did it give?
The value was 0.622.

GFPT1 C55 (UniProt Q06210) was tested. Which “log2 ratio” value did it give?
Its value is 0.387.

How did the “log2 ratio” value turn out when HK2 C158 (UniProt P52789) was run?
Its value is 0.246.

For OGDH C802 (UniProt Q02218), which “log2 ratio” value is on record?
The value was -0.0839.

For UniProt P55196_C942, which “log2 ratio” value is on record?
Its value is 1.05 (active).

Which “log2 ratio” value does the source give for EEA1 C1405 (UniProt Q15075) here?
The value was 0.0817.

UniProt P62854_C77 was tested. Which “log2 ratio” value did it give?
Its value is 0.434.

With UniProt P60891_C230 as the target, how does the “log2 ratio” value read?
The value was 0.704.

Which “log2 ratio” value does the source give for GAPVD1 C568 (UniProt Q14C86) here?
Its value is 0.475.

LMNB2 C212 (UniProt Q03252) was tested. Which “log2 ratio” value did it give?
Its value is 0.214.

How did the “log2 ratio” value turn out when GABPB1 C331 (UniProt Q06547) was run?
Its value is 0.198.

Which “log2 ratio” value does the source give for FHL1 C71 (UniProt Q13642) here?
The value was 0.0627.

NOTCH2 C1357 (UniProt Q04721) was tested. Which “log2 ratio” value did it give?
Its value is 1.55 (active).

IAH1 C9 (UniProt Q2TAA2) was tested. Which “log2 ratio” value did it give?
The value was 2.43 (active).

NSUN2 C184 (UniProt Q08J23) was tested. Which “log2 ratio” value did it give?
Its value is -0.0329.

Which “log2 ratio” value does the source give for RPS27A C144 (UniProt P62979) here?
Its value is -0.175.

Which “log2 ratio” value does the source give for UniProt P62753_C12 here?
Its value is 0.196.

How did the “log2 ratio” value turn out when UniProt P61978_C184 was run?
Its value is 0.0026.

SPTAN1 C1622 (UniProt Q13813) was tested. Which “log2 ratio” value did it give?
The value was -0.0196.

How did the “log2 ratio” value turn out when UniProt P83731_C6 was run?
The value was 0.668.

PPA1 C270 (UniProt Q15181) was tested. Which “log2 ratio” value did it give?
The value was 0.153.

Which “log2 ratio” value does the source give for UniProt P62273_C39 here?
Its value is 0.0855.

With RPL18 C134 (UniProt Q07020) as the target, how does the “log2 ratio” value read?
Its value is 0.213.

How did the “log2 ratio” value turn out when LGALS3BP C496 (UniProt Q08380) was run?
The value was 1.72 (active).

For CNN3 C173 (UniProt Q15417), which “log2 ratio” value is on record?
The value was 1.01 (active).

— the supplement of paper PMC11006884
